Hit rate of the full screen: of about 5,500 compounds, about 2,000 (36%) were called active. Another 18% or so got no clear call; they are omitted. Cut-off read from the data, not from the text of the source: active = normalized growth mostly below about 0.91 (no sharp cut-off); inconclusive = no clear call, values can overlap the other calls; inactive = mostly above about 0.92. Some of the results follow.
Test: chemical genetic growth profiling, strain panel (AID 1159580);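 note: tested at 20 µM; growth read once vehicle control cultures reached saturation at 30 °C; 1 = growth at the plate median or of vehicle wells; lower values mean less growth of the strain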
Conditions: S. cerevisiae deletion strains, growth OD
[1] = locus YAL040C, strain CLN3, active compounds read low
[2] = locus YCL061C, strain MRC1 (second series), active compounds read low
[3] = locus YDR363W, strain ESC2, active compounds read low
[4] = locus YER002W, strain NOP16, active compounds read low
[5] = locus YGR078C, strain PAC10, active compounds read low
[6] = locus YNL175C, strain NOP13, active compounds read low
[7] = locus YNL197C, strain WHI3, active compounds read low
[8] = locus YNL224C, strain SQS1, active compounds read low
[9] = locus YNL322C, strain KRE1, active compounds read low
[10] = locus YOR083W, strain WHI5 (second series), active compounds read low

Measured: normalized growth

NC(N)=Nc1ccc2[nH]c3c(c2c1)C[C@@]1(O)[C@H]2Cc4ccc(O)c5c4[C@@]1(CCN2CC1CC1)[C@H]3O5
inactive: locus YAL013W, strain DEP1, active compounds read low 1.02 | [1] 1.07 | [2] 0.991 | locus YDR150W, strain NUM1, active compounds read low 0.986 | [3] 1.04 | [4] 1.01 | [5] 0.991 | locus YJR075W, strain HOC1, active compounds read low 1.01 | [6] 0.998 | [7] 0.985 | [8] 1 | [9] 1.03 | [10] 0.97

Oc1ccc(C2CNCc3sccc32)cc1O (stereo unspecified)
inactive: [1] 1.01 | [2] 0.962 | [3] 0.999 | [4] 1 | [5] 0.998 | locus YMR263W, strain SAP30, active compounds read low 1 | locus YNL128W, strain TEP1, active compounds read low 1.01 | locus YNL153C, strain GIM3, active compounds read low 0.963 | [6] 0.995 | [7] 0.995 | [8] 1 | [10] 1
active: [9] 0.892
